Laboratory results from PubChem BioAssay AID435019 (Southern Research Specialized Biocontainment Screening …, 2010).
About 1,200 (52%) of roughly 2,300 compounds were called active. The rule behind the calls is not given here. The set was probably picked from earlier hits. Some of the results follow. Measured potencies and affinities stand elsewhere.

Test: mammalian cell cytotoxicity, dose response, cytotoxicity control for M. tuberculosis inhibitor project (AID 435019);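 note: lower values mean fewer viable cells so more cytotoxicity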
Details: cytotoxicity counter-screen; series mostly up to 40 µM

SMILES	outcome
CC(C)(C)c1ccc(OCCCC(=O)NC2=NCCS2)cc1	inactive
CCOC(=O)c1sc2nc(C)nc(SC(C)C(=O)N(C)c3ccccc3)c2c1C (centres undefined)	inactive
O=C(CCCC(=O)OCC(=O)c1cccs1)Nc1ccc(Oc2ccccc2)cc1	inactive
CCc1cc2c(=O)n(C(C)C(=O)OC3CCCCC3)cnc2s1 (centres undefined)	inactive
Cc1ccc(S(=O)(=O)NNC(=O)c2cc([N+](=O)[O-])c(C)c([N+](=O)[O-])c2)cc1	inactive
COc1ccc(N(CC(=O)Nc2ccccc2C(N)=O)S(=O)(=O)c2ccc(C)c([N+](=O)[O-])c2)cc1	inactive
CCc1cccc2c(=O)c(C(=O)N3CCOCC3)c[nH]c12	inactive
COc1ccc(N=Cc2ccc(CNS(=O)(=O)c3ccc(Cl)cc3)o2)cc1	inactive
CN(C)c1ccc(CNC2C3CC4CC(C3)CC2C4)cc1 (centres undefined)	inactive
CCCCCCCCCCNC(=O)C(=O)Nc1ccccn1	inactive
CCOc1ccccc1NC(=O)C12CC3CC(C1)CC(c1ccc(C)cc1)(C3)C2	inactive
C[C@H](O)[C@H](O)[C@H]1CNc2nc(N)[nH]c(=O)c2N1	inactive
Cc1cc(C)cc(NC(=O)CCc2ccc(C)o2)c1	inactive
Cc1cc(C(=O)COC(=O)C2=COCCO2)c(C)n1-c1cccc(F)c1	inactive
O=C(NC1CCCCC1)C1CC(=O)N(c2cccc([N+](=O)[O-])c2)C1 (centres undefined)	inactive
CC(=O)OC1=Cc2c(ccc3ccc(=O)oc23)OC1(C)C	inactive
COc1ccc(NCc2nnc(SCC(=O)c3ccc(OC)cc3)o2)cc1	inactive
COc1ccc(/C(O)=C/Sc2nnc(Cc3ccccc3)o2)cc1	inactive
Nc1ccc2c(c1)nnn2-c1ccccc1	inactive
COc1cc(/C=C(\C#N)c2nc3c(s2)CC(C)CC3)ccc1O (centres undefined)	inactive
CCC[C@@H]1C[C@@H](C(=O)NC(C(C)Cl)[C@H]2O[C@H](SC)[C@H](O)[C@@H](O)[C@H]2O)N(C)C1 (some centres undefined)	inactive
Nc1ccc(Oc2ccc3c(c2)OCO3)cc1	inactive
O=C1NN(c2ccc(Br)cc2)C(=O)/C1=C\c1ccc(O)cc1O	inactive

SMILES	outcome
C=CCOc1ccc(C2=NOC(C(=O)Nc3ccc4c(c3)OCCO4)C2)cc1 (centres undefined)	inactive
COc1ccccc1NC(=O)CN1CCN(CC(=O)Nc2ccc3c(c2)OCO3)CC1	inactive
Nc1ncc2[nH]cnc2n1	inactive
C[C@]12C=CC(=O)C=C1CC[C@@H]1C2=CC[C@]2(C)[C@@H](C(=O)CN3CCN(c4cc(N5CCCC5)nc(N5CCCC5)n4)CC3)CC[C@@H]12	inactive
COc1ccc(/C=N/Nc2nncn2N)cc1Br	inactive
CCOC(=O)CSc1snnc1-c1ccccc1	inactive
CCc1ccc(CCOc2ccc(CC3SC(=O)NC3=O)cc2)nc1 (centres undefined)	inactive
Cc1cc(C)n(C(=O)c2ccc([N+](=O)[O-])cc2[N+](=O)[O-])n1	inactive
Cc1ccc(NC(=O)c2ccc(CSc3nnc(C)s3)cc2)c(C)c1	inactive
COC(=O)c1cc(NC(=O)c2c(F)c(F)c(F)c(F)c2F)cc(C(=O)OC)c1	inactive
C=CC[n+]1ccn(-c2nc3ccccc3nc2[N-]S(=O)(=O)c2cccs2)c1	inactive
C/C(CC(=O)Nc1ccc2c(c1)OCCO2)=N\NC(=O)c1ccccc1F	inactive
N#CC(C(=O)NCc1ccco1)c1nc2ccccc2nc1N1CCOCC1 (centres undefined)	inactive
CCOC(=O)C1CCN(c2nc3cc(OC)ccc3cc2C#N)CC1	inactive
O=C(/C=C\c1cccs1)N1CCN(Cc2ccc3c(c2)OCO3)CC1	inactive
COC(=O)C1CC(=O)N(c2ccc(OCc3ccccc3Cl)cc2)C1 (centres undefined)	inactive
CCCn1nnc(NC(=O)COc2ccc(CC)cc2)n1	inactive
CCOC(=O)c1cc(-c2ccccc2)nc2c1c(C)nn2-c1ccccn1	inactive
CCOC(=O)c1cnc2ccc(OCC)cc2c1N1CCN(c2ccccc2)CC1	inactive
COc1ccc(OCc2nnc3n2N=C(c2ccccc2)C(CC(=O)O)S3)cc1 (centres undefined)	inactive
Cc1ccsc1/C=C1\SC(N2CCOCC2)=NC1=O	inactive
CCOc1ccc(C2=Nc3ccc(Br)cc3C(c3ccc(N4CCOCC4)cc3)=NN2)cc1	inactive
Cc1nc(S/C(=C/c2ccc(-c3ccc(Cl)cc3)o2)C(=O)O)n[nH]1	inactive

SMILES	outcome
CSCCC(=O)N1CCCC(CNC(=O)c2ccc(-c3ccccc3)cc2)C1 (centres undefined)	inactive
Cc1cc(C)c(C(N)=O)c(SCC(=O)c2ccc(Cl)cc2)n1	inactive
CCC(=O)c1ccc(OCC(=O)OCC(=O)c2cc(C)n(C3CC3)c2C)cc1	inactive
COc1ccc2c(c1)CC/C(=C\C=C\c1ccccc1OC)C2=O	inactive
COc1ccc(N=Cc2c[nH][nH]c2=O)cc1	inactive
O=S(=O)(Nc1ccn(-c2ccccc2)n1)c1ccc(Br)cc1	inactive
CCC(C)OC(=O)C(C)Oc1ccc(-c2ccccc2)cc1 (centres undefined)	inactive
O=c1ccn(-c2ccccc2)[nH]1	inactive
Cc1ccc(NC(=O)CNCc2cccs2)cc1Br	inactive
O=C(c1cccc([N+](=O)[O-])c1)N1CCN(c2ccc(N3CCOCC3)nn2)CC1	inactive
CCOP(=O)(OCC)/C(=C/N1CCCCC1)NC(=O)c1ccccc1	inactive
Cc1ccccc1CSc1nsc(N)n1	inactive
Cc1nnc(SCc2ccccc2Cl)n(N)c1=O	inactive
CN(CCCCCCCCCCN(C)C(=O)Oc1cccc([N+](C)(C)C)c1)C(=O)Oc1cccc([N+](C)(C)C)c1	inactive
CCOC(=O)c1ccc(NC(=S)Nc2ccc3[nH]c(=O)[nH]c3c2)cc1	inactive
CCOC(=O)c1ccc(Nc2cc3ccccc3c(=O)[nH]2)cc1	inactive
CC(C)(C)OC(=O)NNC(=S)NC1CCCCC1	inactive
CCOC(=O)CNC(=O)c1sc2ncnc(N3CCc4ccccc4C3)c2c1C	inactive
CCOc1ccc(NC(=O)c2sc3nc(C)nc(N4CCOCC4)c3c2C)cc1	inactive
O=C(Nc1ccc(-c2noc(CCc3ccccc3)n2)cc1)c1cccnc1	inactive
CCOC(=O)c1nnc(-c2ccccc2)nc1NCc1ccccc1	inactive
O=C(OCC(=O)N1CCCCC1)c1cc2ccccc2cc1O	inactive
COC(=O)C(CCSC)NC(=O)c1cn(-c2ccc(OC)cc2)c(=O)c2ccccc12 (centres undefined)	inactive
